Test results reported in the OligoGym collection.

Biological target: DTX1
Experiment: pooled miR-30 sensor sort-seq; sequence = guide strand
Details: shRNA
Further: reference of the scale not given here.

Sequence | sensor-assay potency score (higher = more potent)
TCTTCGAACCACATCCTCGGGA | -0.159
TTTGTAGAACTGCTCAGTCATC | -1.13
TTGAAGTAGATGAGGTAGCAGA | -0.853

Biological target: DTX3L
Experiment: as above
Details: shRNA

Sequence | sensor-assay potency score (higher = more potent)
TTGAGGTCTCGTGTTCTTCTTT | -0.195
TAGCTCTCCAGCTTCCTTCGTA | 0.0161
TTCGTCAACAAGTATTTGGTGC | 0.16
TTCGATCTCTGATATCTCCTGT | 0.612
TTGGAAGTCACCACACACCTTC | 0.463
TATTCTTTCAATGTCTTGGAAG | -0.89
TTTTTCAACACTCTCTCCTTAG | -0.54
TTGTGGTGAATATCATTCCAAG | -1.27
TAGAACATACTGCTTCGCCTTT | -0.506
TTTGTGGTGAATATCATTCCAA | -0.425
TAAAGAGACACATTCTTGCTTC | 0.883
TTCCAGGGTATCTCTTTCCTGG | -0.87
